Source: PubChem
Hits are enriched below; roughly 10% of the tested compounds scored in any of these assays.
KB-3-1 tox – kills parental KB-3-1 adenocarcinoma cells | KB-3-1 viability, CellTiter-Glo ATP luminescence, 72 h | Potency, µM (titrated, usually from 46.1 µM), usual class: cytotoxic | 1.4% of 400,000 active; further: on the % scale 0 is the no-effect control and ±100 the full control effect; nearly all actives have a fitted effect of over 60% in size
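Cells are dispensed, compounds pinned in, plates held at 37 °C for 72 h, then CellTiter-Glo is added and luminescence read after 10 minutes. Cell line: parental KB-3-1 in phenol-red-free DMEM, 10% FBS.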
SW480 rereplic – inducers of DNA re-replication in SW480 colon cancer cells; SW480 DNA re-replication, Hoechst DNA content imaging, 48 h; Potency, µM (highest dose often 46.1 µM), inactives show top-dose re-replication activation, actives largely listed as activators; 1.8% of 340,000 active; AID 624297; further: % of control where 0% means no effect; nearly all actives have a fitted effect of over 55% in size
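Per well, 250 cells were exposed to pinned compound for 48 hr. Nuclear DNA was visualised with Hoechst (40 min, 37 C) and total object intensity recorded by fluorescence scanning.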
Gal4-VP16 FLuc – inhibits Gal4-VP16 luciferase reporter, ROR gamma counter-screen. AID 2546. Drosophila S2 Gal4-VP16 UAS-luciferase, luminescence, 20 h. Potency, µM (top dose mostly 53.6 µM), for the others: top-dose activity, negative = inhibition, actives largely listed as inhibitors. 3.5% of 310,000 active;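 further: Gal4-VP16 expression switched on by copper sulfate through the metallothionein promoter; on the % scale 0 is the no-effect control and ±100 the full control effect; nearly all actives have a fitted effect of over 50% in size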
RORg inh – ROR gamma (mouse) transcription inhibition; P51450; Drosophila S2 Gal4-RORgamma UAS-luciferase reporter, 20 h; Potency, µM (titrated, usually from 53.6 µM), for the others: at the highest dose activity change, negative = inhibition, usual class: inhibitors; 5.4% of 310,000 active; AID 2551; further: on the % scale 0 is the no-effect control and ±100 the full control effect; nearly all actives have a fitted effect of over 60% in size
Target sequence (P51450 whole entry, looked up, the tested form may be a part): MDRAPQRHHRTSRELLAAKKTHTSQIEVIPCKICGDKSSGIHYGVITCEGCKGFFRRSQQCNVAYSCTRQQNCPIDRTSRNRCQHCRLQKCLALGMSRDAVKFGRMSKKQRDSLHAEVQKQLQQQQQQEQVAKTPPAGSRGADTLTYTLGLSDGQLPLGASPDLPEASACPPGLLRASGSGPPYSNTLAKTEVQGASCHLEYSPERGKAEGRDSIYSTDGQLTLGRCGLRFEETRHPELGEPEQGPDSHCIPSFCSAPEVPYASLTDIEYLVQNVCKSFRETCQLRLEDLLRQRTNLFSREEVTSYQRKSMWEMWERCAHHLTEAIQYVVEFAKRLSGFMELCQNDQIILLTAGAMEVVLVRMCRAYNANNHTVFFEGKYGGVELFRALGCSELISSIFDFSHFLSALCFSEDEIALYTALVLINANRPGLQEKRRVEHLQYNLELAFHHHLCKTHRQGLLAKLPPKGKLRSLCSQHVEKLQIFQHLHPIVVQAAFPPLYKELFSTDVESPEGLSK
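Read-out: Photinus luciferase luminescence; inhibitors lower reporter signal. Insect Schneider cells with Gal4-ROR gamma fusion under metallothionein promoter, UAS reporter; 700 uM final copper sulfate induction, 20 hr, ambient temperature.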
MCF10A rereplic – inducers of DNA re-replication in MCF 10A breast cells | MCF 10A DNA re-replication, Hoechst nuclear intensity, 48 h | Potency, µM (doses to about 46.1 µM), without a hit: top-dose activity, positive = re-replication, most hits filed as activators | 2.9% of 350,000 active | AID 624296; further: % of control where 0% means no effect; nearly all actives have a fitted effect of over 50% in size
KB-V1 cytotox – KB-V1 MDR subline cytotoxicity; KB-V1 MDR cells viability, CellTiter-Glo, 72 h; Potency, µM (doses to about 46.1 µM), usual class: cytotoxic; 3.4% of 400,000 active; AID 1347076; further: on the % scale 0 is the no-effect control and ±100 the full control effect; nearly all actives have a fitted effect of over 60% in size
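Following 72 h at 37 degrees C with compound, KB-V1 cell viability was read by CellTiter-Glo luminescence, medium being phenol-red-free DMEM plus 10% FBS; concentration-response parameters came from normalized, curve-fitted qHTS data.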
* hit, by the source's call; i = inactive; ? = inconclusive; . = no result given; ! = a repeat was not active; [ ] = another dose, or the depositor's remark. The call rests on the fitted dose curve; in most records, active means well fitted curve in the direction sought with a large enough effect; inconclusive means small, poorly fitted or top-dose-only effect, or another doubt; inactive means no such curve, though single readings can be large; an effect the other way counts as inactive or inconclusive. Potency means the concentration at half of the fitted maximal effect.

SMILES	KB-3-1 tox	SW480 rereplic	Gal4-VP16 FLuc	RORg inh	MCF10A rereplic	KB-V1 cytotox
COCCNC(=O)c1c(N)n(CCC(C)C)c2nc3ccccc3nc12	i	?	-0.4%	0.0%	3.26µM*	16.4µM*
COc1ccc(C(=O)O/N=C(/C(N)=O)P(=O)(OC(C)C)OC(C)C)cc1	i	70.0%	7.94µM*	15.8µM*	-1.9%	i
N#CC(Br)Br	i	-23.8%	1.2%	2.51µM*	-4.0%	i
COC(=O)C1=C(c2ccc(F)cc2OCc2ccccc2)C[C@@H]2CC[C@H]1N2C(=O)NCc1ccc(C)cc1	?	?	.	.	-3.8%	i
C[C@@H](NC(=O)[C@@H](N)Cc1ccc(O)cc1)C(=O)NCC(=O)N(C)[C@@H](Cc1ccccc1)C(=O)NCCO	.	.	-1.7%	0.7%	.	.
COc1cccc(CNCCc2c[nH]c3ccccc23)c1OC	i	-1.6%	1.6%	2.4%	6.2%	i
C=CCNC(=S)Nc1ccc(OC(=O)Nc2ccc(Cl)c(Cl)c2)cc1	i	-4.4%	-4.3%	3.3%	-0.5%	i
CCCC12CN3CCN(C1)CC(CCC)(C3)C2=O	i	2.1%	-0.8%	10.9%	-5.3%	i
COc1cc2c(c(OC)c1OC)-c1ccc(OC)c(=O)cc1C(NC(C)=O)CC2 (stereo not drawn)	0.0073µM*	?	-8.6%	-26.1%	?	i
C#C[C@]1(O)CC[C@H]2[C@@H]3CCC4=Cc5nc6nc7ccccc7n6cc5C[C@]4(C)[C@H]3CC[C@@]21C	i	7.94µM*	.	.	?	?
c1ccc(N2CC[C@@]3(CCCNC3)C2)cc1	.	.	1.6%	-1.6%	.	.
COC1=C[C@@H]2C3=C([C@@H]2C1=O)[C@@H](NC(C)=O)CCc1cc(OC)c(OC)c(OC)c13	i	-37.3%	.	.	-6.7%	i
CC1CCC(C(C)C)C(OC(=O)Cn2c(COc3ccccc3)[n+](C)c3ccccc32)C1 (stereo not drawn)	23.1µM*	0.5%	-12.9%	-2.9%	?	i
COC(=O)C1=C(c2cccc(OCc3ccccc3)c2)C[C@@H]2CC[C@H]1N2C(=O)NCCOc1ccccc1	?	-32.7%	.	.	13µM*	?
COC(=O)C1=C(c2ccccc2OCc2ccccc2)C[C@@H]2CC[C@H]1N2C(=O)NCCOc1ccccc1Cl	?	27.8%	.	.	?	i
O=C(NCCc1ccccc1)[C@@H]1CC=C[C@@H]2CCN(Cc3ccc(Cl)c(Cl)c3)C(=O)[C@@H]21	?	?	.	.	?	16.4µM*!
CCc1ccc(-c2nn(Cc3ccccc3)cc2C=O)cc1	i	4.61µM*	28.1%	?	0.3%	i
CC[C@@H](C)[C@H](C(CC(=O)N1CCCC1[C@@H](OC)[C@H](C)C(=O)N[C@H](Cc1ccccc1)c1nccs1)OC)N(C)C(=O)[C@H](NC(=O)[C@@H](C(C)C)N(C)C)C(C)C (stereo partly drawn)	?	0.082µM*	.	.	14.7%	0.184µM*
Cc1ccc(C2C(=O)NC(=O)NC2=O)cc1	i	18.4µM*	.	.	-1.9%	i
CN1C(=O)C(=Cc2sc(=O)n(-c3ccccc3)c2N(C)C)C(=O)N(C)C1=O	?	28.2%	-6.7%	-27.6%	18.4µM*	i
CC(C)n1cnc2c(C(=O)N[C@H]3CN4CCC3CC4)cc(Cl)cc21	.	.	-11.3%	-10.7%	.	.
COc1ccc(-c2nn(CCC#N)cc2C(=O)Nc2ccccc2)cc1OC	i	-5.6%	-13.4%	3.5%	-1.7%	i
CCCCn1c(=O)c(C(=O)NCc2ccccc2Cl)c(O)c2ccccc21	i	-0.9%	1.1%	15.8µM*	9.4%	i
Cc1ccc(-n2nc(C)cc2NC(=O)COc2cc(C)cc3oc(=O)c4c(c23)CCC4)cc1	i	1.4%	?	?	-2.4%	2.06µM*
Nc1ccc2c3c(cccc13)-c1ccccc1-2	i	9.2µM*	.	.	2.91µM*	i
SMILES	KB-3-1 tox	SW480 rereplic	Gal4-VP16 FLuc	RORg inh	MCF10A rereplic	KB-V1 cytotox
C=C(C)CCl	.	.	3.3%	1.6%	.	.
CN(C)CCN=Cc1c(O)n(CCC2=CCCCC2)c(=O)[nH]c1=O	i	-3.8%	-5.4%	8.2%	-1.0%	i
O=C1CC(c2ccccc2Br)c2c(c3ccccc3oc2=O)O1 (stereo not drawn)	i	.	.	.	.	i
CC(C)CC1C(=O)N2CCCC2C2(O)O[C@@](NC(=O)C3C=C4c5cccc6[nH]c(Br)c(c56)CC4N(C)C3)(C(C)C)C(=O)N12 (stereo partly drawn)	.	.	?	20.7%	.	.
COCCCNC(=O)c1c(NC(=O)c2ccco2)n(Cc2ccccc2)c2nc3ccccc3nc12	i	?	5.1%	-11.4%	?	i
CN1/C(=C\C=C2C(=O)NC(=O)NC2=O)C(C)(C)c2ccccc21	5.17µM*	7.7%	-0.7%	36.8%	12.3%	?
CCOC(=O)[C@]12Cc3cc(OC)ccc3[C@H]1N(C)C(=O)c1cc(OC)ccc12	3.66µM*	.	.	.	.	?
Cc1ccc(N2C(=O)NC(=O)/C(=C\c3ccoc3)C2=O)cc1	i	25.3%	-8.6%	-2.2%	?	i
CC(C)(C)c1ccc(/C=C2\Oc3cc(OC(=O)N4CCOCC4)ccc3C2=O)cc1	i	?	6.2%	13.6%	14.6µM*	i
O=C(O)[C@H]1[C@H]2CN[C@H](C(=O)O)[C@H]21	.	.	1.1%	3.9%	.	.
Cc1sc2c(c1C)C(c1ccc(C(C)(C)C)cc1)=NCC(=O)N2CC(=O)Nc1nccs1	?	26.0%	?	11.2µM*	?	20.6µM*
CCCCn1c(O)c(C(=O)/C=C/c2ccc3c(c2)OCO3)c(=O)[nH]c1=O	?	?	7.0%	25.8%	?	?
COC(=O)C1=C(c2cccc(OCc3ccccc3)c2)C[C@@H]2CC[C@H]1N2C(=O)NCCOc1ccccc1Cl	?	22.0%	.	.	2.06µM*	?
CCOC(=O)C1OC1(C)c1ccccc1 (stereo not drawn)	.	.	-4.0%	2.1%	.	.
COC(=O)c1ccc(NC(=O)CSc2nc3ccc(N4C(=O)C5C6C=CC(C6)C5C4=O)cc3s2)cc1 (stereo not drawn)	20.6µM*	0.4%	-13.7%	5.1%	?	20.6µM*
CCOC(=O)Cn1c(-c2ccccc2)ccc(C#N)c1=O	i	?	-7.3%	-24.6%	-17.6%	i
CCCCn1c(=O)c(C(=O)Nc2ncccc2C)c(O)c2ccccc21	?	4.5%	?	?	-7.7%	?
COc1ccccc1NC(=O)COC(=O)c1cc(C)n(C2CC2)c1C	i	16.8%	.	.	21.3%	?
O=C(c1ccc2c(c1)ncn2C1CCCCC1)N1CCC2(CC1)OCCO2	?	11.6µM*	11.0%	23.7%	13µM*	9.2µM*
CN1CCC(O)(c2ccc(F)cc2)C(C(=O)c2ccc(F)cc2)C1 (stereo not drawn)	.	?	2.9%	-23.0%	26.6µM*	.
